Screening data from PubChem BioAssay.
Cruzain noTriton = blocks cruzain activity in detergent-free assay. P25779. purified cruzain, Z-FR-AMC fluorescence, no detergent. Potency, µM, for the others: max response, negative = inhibition, actives largely listed as inhibitors. actives 2.3% (n = 200,000). AID 1476;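 further: plate controls were enzyme without inhibitor for no effect and buffer without enzyme for full effect; nearly all actives have a fitted effect of over 40% in size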
Target sequence (P25779 123-467 limits assumed): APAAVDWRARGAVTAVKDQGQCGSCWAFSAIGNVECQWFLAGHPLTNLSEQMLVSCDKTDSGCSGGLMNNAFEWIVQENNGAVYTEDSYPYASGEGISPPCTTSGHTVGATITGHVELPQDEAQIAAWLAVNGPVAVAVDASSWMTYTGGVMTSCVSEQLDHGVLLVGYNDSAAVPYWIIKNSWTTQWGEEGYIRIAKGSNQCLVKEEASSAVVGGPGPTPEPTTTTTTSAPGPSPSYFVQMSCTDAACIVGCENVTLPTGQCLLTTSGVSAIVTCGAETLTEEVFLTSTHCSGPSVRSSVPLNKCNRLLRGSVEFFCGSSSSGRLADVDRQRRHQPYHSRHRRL
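Detergent-free condition (0.00005% Triton X-100) in acetate buffer pH 5.5 with DTT. 1.5 nM enzyme and compound were pre-mixed 15 min, then 2 uM Z-FR-AMC substrate added; reaction progress from fluorescence change between first and third reads (60 s).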
Cruzain inh Det = cruzain (T. cruzi) inhibition with detergent | purified cruzain, Z-FR-AMC fluorescence, 0.01% Triton | Potency, µM, without a hit: max response, negative = inhibition, most hits filed as inhibitors | actives 0.43% (n = 200,000);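 further: plate controls were neutral wells for no effect and buffer without enzyme for full effect; nearly all actives have a fitted effect of over 40% in size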
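Detergent-containing arm of a paired screen for aggregation-based inhibition: 0.01% Triton X-100 present. Cruzain at 1.5 nM cleaved 2 uM Z-FR-AMC at pH 5.5 with 5 mM DTT; AMC fluorescence gain over 60 s measured activity.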
NS1 function inh = blocks influenza NS1 protein function. Potency, µM (top dose mostly 46.1 µM), for inactives: top-dose activity, positive = more growth. actives 0.4% (n = 270,000); calls by dose curve; further: actives are rising curves; nearly all actives have a fitted effect of over 50% in size
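Compounds were scored for reversing the slow growth caused by influenza A NS1 in S. cerevisiae, measured by optical density at 600 nm. Assay medium contained 2% galactose at pH 6.0; NS1-free yeast of the same strain were the positive control.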
An asterisk follows results filed as active; ? = inconclusive; / = no result shown. Only a selection was taken, and hits are over-represented in it overall. Unless noted, the call rests on the fitted dose curve; in most records, active means well fitted curve in the direction sought with a large enough effect; inconclusive means small, poorly fitted or top-dose-only effect, or another doubt; inactive means no such curve, though single readings can be large; an effect the other way counts as inactive or inconclusive. Potency means the concentration at half of the fitted maximal effect.

SMILES	Cruzain noTriton	Cruzain inh Det	NS1 function inh
COc1ccc(C(=O)c2cnc3ccc(C)cc3c2S(=O)(=O)c2ccccc2)cc1	?	-4%	/
N#Cc1c(N2CCNCC2)nc(-c2ccco2)c2c1CCCC2	/	/	4%
COc1cc(CNc2ccc3[nH]c(=O)[nH]c3c2)ccc1OCc1ccccc1F	-2%	-5%	7%
Cc1ccc(-c2cc(C(=O)N3CCCc4ccccc43)c3ccccc3n2)cc1	32µM*	-2%	-54%
Cn1c2ccccc2c2cc(/C=N/NC(=O)c3ccccc3F)ccc21	/	/	-38%
COc1ccc(NC(=O)C2CCN(c3ncnc4c3nc3n4CCCCC3)CC2)c(OC)c1	/	/	-1%
COc1ccc(CCNC(=O)Cc2ccc(Cl)cc2)cc1OC	/	/	9%
COc1cc(NC(=O)c2c3c(nc4ccccc24)C(=O)N(C2CCCCC2)C3)cc(OC)c1	5%	-1%	/
CN(C)Cc1cc(C(=O)O)cc(CN(C)C)c1O	-3%	4%	-7%
COc1ccccc1-c1nnc(SCC(=O)c2ccc(Cl)cc2)n1-c1ccccc1	25µM*	-4%	/
Cc1cc2c(cc1S(=O)(=O)NCC(C)c1ccccc1)n(C)c(=O)c(=O)n2C (stereo not given)	/	/	0%
COc1ccc2nc(-c3ccc(N)cc3)[nH]c2c1	10µM*	28µM*	-1%
O=C(CN1C(=O)S/C(=C\c2ccc(Cl)cc2)C1=O)NNC(=O)c1ccccc1O	20µM*	-6%	0%
COc1ccccc1-c1csc(NC(=O)c2cc(-c3cccs3)nc3ccccc23)n1	4µM*	-3%	?
CCOc1cc(C)c(S(=O)(=O)Nc2ccc(F)cc2)cc1C	-1%	-7%	-49%
Cc1nnc(N2CCN(c3ccccc3F)CC2)c2c1nnn2Cc1ccccc1	8%	-1%	/
CCN(CC)C(=O)Cn1cc(C(=O)C(=O)N2CCN(Cc3ccccc3)CC2)c2ccccc21	/	/	3%
Cc1ccc(NC(=O)COC(=O)CNC(=O)C2CCCCC2)c(Br)c1	/	/	-9%
COc1cc(/C=C(/C#N)C(=O)NCCc2c[nH]c3ccccc23)ccc1OCc1ccccc1F	7.9µM*	5%	17%
Cc1ccc(-c2nnn(CC(=O)N(c3ccc(F)cc3)C(C(=O)NC3CCCC3)c3ccco3)n2)o1 (stereo not given)	10µM*	2%	-6%
CCOC(=O)c1ccc(N2C(=O)c3n[nH]c(-c4cccs4)c3C2c2ccc(C)cc2)cc1 (stereo not given)	-8%	-2%	/
O=C(Nc1ncc(S(=O)(=O)c2ccc([N+](=O)[O-])cc2)s1)c1cccc2ccccc12	13µM*	-4%	13%
COc1ccc(CNC(=O)c2ccc3c(c2)N(C)CCS3)cc1	/	/	6%
C=CC1=C(C(=O)O)N2C(=O)[C@@H](NC(=O)/C(=N\OCC(=O)O)c3csc(N)n3)[C@@H]2SC1	-1%	-1%	/
CCN(CC)S(=O)(=O)c1cccc(C(=O)OCC(=O)Nc2ccc3c(c2)c2ccccc2n3CC)c1	7.9µM*	-4%	15%
SMILES	Cruzain noTriton	Cruzain inh Det	NS1 function inh
CC1CCCCN1C(=O)CSc1nc(N)cc(=O)[nH]1 (stereo not given)	-7%	4%	0%
O=C(NCCc1cn2ccccc2n1)c1ccccc1F	?	-14%	6%
Cc1cccc(-c2nc(SCCCOc3ccc(Cl)c(C)c3)n3[nH]c(=O)cc3n2)c1	-9%	3%	/
N#Cc1cc(-c2ccc(Cl)cc2)cnc1Sc1ccc(F)cc1	-1%	-2%	28%
O=C(NC1CCCC1)C(c1ccsc1)N(C(=O)Cc1cccs1)c1ccccc1 (stereo not given)	10µM*	10%	3%
CC(=O)c1c(O)cc(C)n(Nc2nc(C)cc(C)n2)c1=O	-8%	1%	-83%
Cc1ccc(S(=O)(=O)N2CCCC2C(=O)NC2CCCCC2)cc1 (stereo not given)	9%	-3%	-35%
CCC(/C=N/Nc1ccc(S(=O)(=O)N2CCCC2)cc1[N+](=O)[O-])CC	20µM*	-1%	10%
O=C(CN1CCN(CCN2C(=O)c3cccc4cccc(c34)C2=O)CC1)c1ccc(F)cc1	?	-28%	16%
COc1cc2c(cc1NC(=O)C(C)N1CCN(S(=O)(=O)c3ccc(C)c(C)c3)CC1)oc1ccccc12 (stereo not given)	7.9µM*	2%	-5%
Cc1ccc(S(=O)(=O)NCC(=O)N(c2ccccc2)C(C(=O)NCc2ccccc2)c2ccco2)cc1 (stereo not given)	-3%	-2%	-9%
COc1ccc(-c2csc(NC(=O)c3cc(-c4cccs4)nc4ccccc34)n2)c(OC)c1	5µM*	2%	26%
CCc1cccc(NC(=O)NC2CCCCC2)c1	-3%	0%	-52%
CCOc1ccc(CC(=O)Nc2c(C(=O)c3ccc(F)cc3)oc3ccccc23)cc1OCC	7%	0%	/
CCCNC(=O)Cn1c(=O)oc2cc(S(=O)(=O)N3CCCC3)ccc21	/	/	-12%
COc1ccccc1Nc1nn2c(=O)c3ccc(C(=O)Nc4ccc(F)cc4)cc3nc2s1	-9%	-2%	/
CCCCC(=O)Nc1ncc(S(=O)(=O)c2ccc([N+](=O)[O-])cc2)s1	/	/	4%
O=C(Nc1cc(Cl)cc(Cl)c1)c1ccc(F)c(S(=O)(=O)N2CCc3ccccc32)c1	16µM*	1%	/
O=C(Nc1cc(C(F)(F)F)ccc1Cl)C(Sc1ccccn1)c1ccccc1 (stereo not given)	/	/	3%
O=C(COC(=O)c1cc(-c2ccc(Cl)s2)nc2ccccc12)NCc1ccco1	13%	20µM*	15%
Cc1ccc(C(=O)Nc2ccc(N3CCN(C)CC3)cc2)cc1C	/	/	5%
Cc1cc(C(=O)COc2cccnc2[N+](=O)[O-])c(C)n1Cc1ccco1	/	/	2%
COc1ccc(OC)c(NC(=S)N(CCc2c(C)[nH]c3ccc(C)cc23)Cc2cccs2)c1	25µM*	-2%	?
Cc1ccc(OCCNC(=O)/C=C/c2ccc([N+](=O)[O-])cc2)cc1C	6%	-8%	-9%
CCOC(=O)C1=C(N)n2c(s/c(=C\c3ccncc3)c2=O)=C(C(=O)OCC)C1c1ccncc1 (stereo not given)	/	/	1%
SMILES	Cruzain noTriton	Cruzain inh Det	NS1 function inh
S=C([S-])NCCNC(=S)[S-].[Zn+2]	?	32µM*	/
COc1ccc(Nc2ccc3cc(S(=O)(=O)N4CCCC4)ccc3n2)cc1OC	-13%	-7%	/
COc1ccccc1NC(=O)c1c(Nc2ccccc2C)sc(C(=O)Nc2cccc(Cl)c2)c1N	3.2µM*	2%	?
CCOc1ccccc1-c1nc(-c2ccc(NC(=O)Cc3ccccc3OC)cc2)no1	25µM*	4%	-15%
Nc1ccc2c(c1)C(=O)c1ccccc1C2=O	-19%	1%	/
Cc1ccc(Cl)cc1N1CCN(C(=O)c2nn(C)c3c2CS(=O)(=O)c2ccccc2-3)CC1	-14%	-2%	/
O=C1C(=Cc2ccco2)C(=O)c2ccccc21	-5%	-4%	9%
CC(C)c1ccc(C2CC(=O)N3CN(C)CSC3=C2C#N)cc1 (stereo not given)	-4%	1%	-47%
CC1=NN(C(N)=S)C(=O)C1N=Nc1ccccc1O (stereo not given)	/	/	15%
